NPC1 prom act: activators of NPC1 promoter | Huh7 NPC1 promoter luciferase reporter, 24 h | Potency, µM (series often up to 9.22 µM), for the others: at the top dose activation, hits mostly activators | 320,000 tested, 2.4% active | AID 485313; note: % of control where 0% means no effect; nearly all actives have a fitted effect of over 60% in size
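Compounds in DMSO were transferred onto Huh7 NPC1-luciferase reporter cells pre-incubated 2 h; after 24 h at 37 °C, Amplite reagent was dispensed and luminescence recorded 10 min later.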
ELG1 repair inh: ELG1-dependent DNA repair inhibition; HEK293T ELG1-luciferase reporter, luminescence, 16 h; DNA damage induced by 5-fluorouridine; Potency, µM (series often up to 46.1 µM), for the others: top-dose activity change, negative = inhibition, hits mostly inhibitors; 330,000 tested, 2.3% active; note: % is set by controls: 0 for no effect and ±100 for the full control effect; nearly all actives have a fitted effect of over 55% in size
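DMSO vehicle served as the neutral condition. Each well held 2,000 cells given 5-fluorouridine plus compound; after 16 hr at 37 °C/5% CO2, ONE-Glo was added and luciferase measured 30 min later.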
Rab9 promoter act: Rab9 promoter activation. Huh7 Rab9 promoter-luciferase reporter, luminescence, 24 h. Potency, µM (top dose mostly 9.22 µM), without a hit: at the highest dose activation, negative = inhibition, most hits filed as activators. 320,000 tested, 2.8% active. AID 485297; note: % of control where 0% means no effect; nearly all actives have a fitted effect of over 60% in size
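Cells were plated at 1500 per well in reduced-serum medium with 10% FBS and left 2 h. Compound in DMSO was then added for 24 h at 37 °C. Reporter signal was read by luminescence after 10 min with luciferase detection reagent.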
SMN2 splice up: enhancers of SMN2 splice variant expression; HEK293 SMN2-luciferase splicing reporter, luminescence, 30-36 h; 210,000 tested, 2.8% active; Potency, µM (titrated, usually from 46.1 µM), inactives show at the top dose activity change, positive = activation, actives largely listed as activators; note: % of control where 0% means no effect; nearly all actives have a fitted effect of over 55% in size
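HEK293 cells carry an SMN2 minigene-luciferase reporter in which exon 7 inclusion puts luciferase in frame. Cells were seeded at 2000 cells/well, attached for 10-12 hours, then exposed to compounds for 30-36 hours at 37C before ONE-Glo luminescence.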
FLuc modulator: counter-screen for miR-21 project: firefly luciferase inhibitors or activators. purified FLuc, Km substrates, luminescence inhibition. Potency, µM (highest dose often 57.5 µM), for inactives: top-dose activity change, negative = inhibition, hits mostly inhibitors. 360,000 tested, 6.9% active;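 note: plate controls were vehicle for no effect and reference inhibitor for full effect; nearly all actives have a fitted effect of over 55% in size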
Target sequence (P08659 whole entry, looked up): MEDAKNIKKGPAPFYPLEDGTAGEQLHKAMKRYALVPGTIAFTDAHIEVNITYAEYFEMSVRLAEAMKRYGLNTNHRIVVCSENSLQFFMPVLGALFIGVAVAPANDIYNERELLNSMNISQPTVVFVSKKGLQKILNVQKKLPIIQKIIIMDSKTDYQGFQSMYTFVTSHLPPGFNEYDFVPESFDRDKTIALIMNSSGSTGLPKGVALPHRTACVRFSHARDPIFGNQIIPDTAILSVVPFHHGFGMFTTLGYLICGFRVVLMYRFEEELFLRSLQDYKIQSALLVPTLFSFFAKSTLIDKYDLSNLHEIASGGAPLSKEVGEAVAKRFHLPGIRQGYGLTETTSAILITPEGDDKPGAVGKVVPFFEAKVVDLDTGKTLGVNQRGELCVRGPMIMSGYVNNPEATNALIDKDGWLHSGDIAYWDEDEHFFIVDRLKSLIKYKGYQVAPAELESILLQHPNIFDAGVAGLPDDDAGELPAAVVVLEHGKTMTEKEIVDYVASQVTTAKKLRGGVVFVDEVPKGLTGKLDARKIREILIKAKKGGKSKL
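Biochemical qHTS of compounds, final roughly 60 µM downward over six points, against 10 nM purified firefly luciferase using Km concentrations of substrates (10 uM D-luciferin, 10 uM ATP) in Tris acetate pH 7.5 buffer; luminescence output.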
ELG1 genotox: inducers of genotoxicity in HEK293T ELG1-luciferase cells. HEK293T ELG1-luciferase reporter, luminescence, 16 h. Potency, µM (highest dose often 46 µM), for inactives: top-dose activity change, positive = activation, usual class: activators. 330,000 tested, 1.3% active; note: % of control where 0% means no effect; nearly all actives have a fitted effect of over 60% in size
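DMSO vehicle served as control against compound-treated ELG1-luciferase HEK293T cells; exposure lasted 16 hr at 37 °C and 5% CO2, followed by ONE-Glo luminescence detection after 30 min.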
Starred values were filed as active, the others as inactive; ? = inconclusive; . = no result shown; [ ] = dose if it differs, or a comment. The list is not random: actives were taken first. Their share in the collection is about 9.4%. Calls come from the whole dose curve; as a rule, active = well fitted curve in the direction sought with a large enough effect; inconclusive = small, poorly fitted or top-dose-only effect, or another doubt; inactive = no such curve, though single readings can be large; an effect the other way counts as inactive or inconclusive. Potency is the fitted concentration of half-maximal effect.

SMILES | NPC1 prom act | ELG1 repair inh | Rab9 promoter act | SMN2 splice up | FLuc modulator | ELG1 genotox
Cc1nc2c(sc3nc4c(cc32)COC(C)(C)C4)c(=O)n1CC(=O)NCc1ccco1 | -7% | ? | ? | 13µM* | 8.5µM* | ?
Cc1snc(SCC(=O)c2ccc(Cl)cc2)c1C#N | ? | ? | ? | -3% | ? | 10%
Cc1cccc(Nc2nc(N)nc(CSc3nccn3C)n2)c1 | ? | ? | 5µM* | ? | ? | ?
CCC(Cn1nnc2ccccc2c1=O)NC(=O)Nc1cc(C)cc(C)c1 (centres undefined) | . | . | . | -3% | -10% | .
COc1ccc(NC(=O)c2cc3ccccc3o2)cc1S(=O)(=O)N1CCCCC1 | . | 21µM* | . | . | . | -8%
CC[n+]1cccc(-c2nc3ccccc3s2)c1 | 1% | -13% | -1% | -20% | 27µM* | 4%
CCCCOc1ccc(Cn2c(=O)oc3ccc(C)cc32)cc1 | . | . | . | -7% | -4% | .
O=c1c2c3c(sc2nc(NCCO)n1Cc1ccco1)CCCCC3 | 14% | ? | 13% | 41% | 15µM* | 17%
Cn1c(=O)c2c(nc(N3CCOCC3)n2Cc2ccc(Br)cc2)n(C)c1=O | . | . | . | 0% | -7% | .
N#Cc1ccc2c(c1)C[C@]1(c3ccsc3)Oc3c(c(=O)oc4ccccc34)C2O1 | -1%[1.84 µM] | . | -4%[1.84 µM] | . | 3.1µM* | .
Cc1ccc(O)c(C(=O)CC(=O)c2ccc(Cl)cc2)c1 | 15% | ? | ? | . | 24µM* | ?
O=C(O)c1ccc(N/N=C/c2ccc(-c3ccccc3Cl)o2)cc1 | ? | ? | ? | . | 0.67µM* | 1.8µM*
Cc1cccc(OC(C)C(=O)Nc2ncn[nH]2)c1 (centres undefined) | . | . | . | . | -3% | .
CCn1ncc(/C=C2/SC(=S)NC2=O)c1C | 1% | -2% | 2% | 13% | 15µM* | -1%
O=C(/C=C/c1cn(CC(O)CN2CCCCCC2)c2ccccc12)c1ccc(Br)cc1 (centres undefined) | . | . | . | -4% | -6% | .
CN(C)S(=O)(=O)Oc1ccc(C(=O)Nc2cccc(C(F)(F)F)c2)cc1 | -9% | 21µM* | -8% | -64% | ? | -4%
Cc1ccc(-c2nn(-c3cccc(F)c3)cc2CN2CCN(c3ccccn3)CC2)o1 | -1% | -7% | -16% | . | ? | -9%
CC(C)Sc1nnc(NC(=O)c2ccc3c(c2)OCO3)s1 | 2.2µM* | ? | 1.4µM* | . | 5.4µM* | ?
CC(=O)N1CCCc2cc(S(=O)(=O)N(C)CC(=O)Nc3cccc(Cl)c3C)ccc21 | . | . | . | . | -8% | .
CN(C)c1cccc(C(=O)Nc2cccc(S(=O)(=O)NC3=NCCC3)c2)c1 | 2.8µM* | ? | 2.2µM* | . | 21µM* | ?
O=C(Nc1cccnc1)c1ccc2ccccc2c1O | 2.5µM* | ? | 2µM* | . | 2.1µM* | ?
CC(=O)N1CCc2c(sc3c2c(=O)n(CCc2ccccc2)c(=O)n3Cc2ccc(F)cc2)C1 | . | . | . | -3% | 2% | .
C=CCOc1cccc(C(=O)/C=C2/C(=O)Nc3ccccc32)c1 | -6% | 15% | -4% | . | 7.6µM* | 18%
Cn1c(SCC(=O)Nc2ccc3nc(SCC(=O)N4CCCC4)sc3c2)nnc1-c1ccccc1 | 0% | 21µM* | -6% | -32% | -14% | -3%
COc1cc(SC)ccc1C(=O)NCCOc1c(C)cc(C)cc1C | 1% | -14% | -15% | . | 3% | -3%
SMILES | NPC1 prom act | ELG1 repair inh | Rab9 promoter act | SMN2 splice up | FLuc modulator | ELG1 genotox
CCOc1ccc(CCNC(=O)c2ccc3c(c2)N(Cc2ccccc2F)C(=O)c2ccccc2S3=O)cc1OCC (centres undefined) | . | . | . | -10% | 1% | .
Cc1ccc(-c2nc3c4ccccc4n(CC(=O)N4CCN(c5ccccc5F)CC4)c(=O)n3n2)cc1 | . | . | . | . | -1% | .
Cc1ccc(/C=C/C(=O)NN2CCN(C)CC2)cc1 | 8% | ? | 11% | . | -2% | 8%
CCOC(=O)c1ccc(NC(=O)c2cn(-c3ccccc3)nc2-c2ccc(Br)cc2)cc1 | . | . | . | -5% | 4% | .
Cc1ccc(-c2nc(C#N)c(N3CCCCC3)o2)cc1 | ? | 8% | ? | -5% | ? | -3%
O=C(CSc1nnc(-c2ccco2)n1Cc1ccccc1)c1ccccc1 | 4.5µM* | ? | 1.4µM* | 7% | 12µM* | ?
O=C(O/N=C1\CCS(=O)(=O)c2sccc21)c1c(F)cccc1F | -9% | 2% | -16% | -6% | 4.8µM* | -2%
O=C(Nc1ccc(Cl)cc1Cl)c1ccc2ncsc2c1 | 2.2µM* | ? | 2.2µM* | . | 2.7µM* | ?
Cc1ccc(/C(N)=N/OC(=O)/C=C/c2ccccc2)cc1 | 0% | ? | 12% | -6% | 24µM* | 13%
O=C(Nc1ccc(Cl)cc1)N1CCC(c2nc(-c3ccccc3Cl)no2)CC1 | 3% | 13µM* | -12% | -46% | -12% | -3%
O=C(N/N=C/c1cc(Cl)ccc1O)c1ccncc1 | -42% | 15µM* | -30% | . | ? | 15%
COc1ccc2oc(=N)c(C(=O)Nc3ccc(Cl)cc3)cc2c1 | ? | ? | 26% | . | -10% | 1%
CC(C)OCCCNC(=O)c1c(N)n(/N=C/c2ccccn2)c2nc3ccccc3nc12 | 1% | 7.3µM* | -3% | -15% | 0% | -14%
Cc1ccccc1CNC(=O)c1ccc(CS(=O)Cc2ccc(Cl)cc2)o1 (centres undefined) | . | . | . | . | -10% | .
COc1ccc(/C=C2\SC(=NCc3ccccc3)NC2=O)cc1 | -2% | -17% | -2% | -10% | -13% | -1%
CC(C)Cn1nc(NC(=O)c2cccs2)c2cc3ccccc3nc21 | -4% | 21µM* | -1% | . | ? | -8%
CCC(=O)n1nc(NCc2ccc(OC)c(OC)c2)nc1NCc1ccc(OC)c(OC)c1 | -4% | 10µM* | -4% | -20% | 1% | -5%
CC(C)Cn1c(=O)c2ccccc2n2c(CCC(=O)NC(C)c3ccccc3)nnc12 (centres undefined) | . | . | . | -12% | -1% | .
C=CCn1c2ccccc2n2nc(C)c(=O)nc12 | -6% | -14% | 1% | 6% | 0% | 1%
Cc1ccc(NC(=O)c2ccc(C#CC3(O)CCCCC3)cc2)cc1C | 2% | -11% | -8% | -13% | 2% | -2%
CCCCOc1ccc(C(=O)N2CCN(CCc3ccncc3)CC2)cc1 | . | . | . | . | -5% | .
COc1ccc(Nc2cc(C(=O)NCc3ccccc3)c3ccccc3n2)cc1OC | . | . | . | 1% | -10% | .
CCCOc1ccc(C(=O)Nc2ccc3c(c2)OCCO3)cc1 | 0.35µM* | ? | 0.56µM* | . | 1.2µM* | 2.9µM*
CC(=O)N1CCc2c(sc3c2c(=O)n(-c2ccc(C)cc2)c(=O)n3Cc2ccccc2C)C1 | . | . | . | 15% | -8% | .

Screening results from PubChem.
